ASM inhibitor: human S-ASM enzyme inhibition; P17405; placental ASM, HMU-PC fluorogenic substrate, 60 min; Potency, µM (series often up to 57.5 µM), without a hit: top-dose activity change, negative = inhibition, most hits filed as inhibitors; actives 0.006% (n = 340,000); AID 504937; also: potency is read from the fitted curve at half-maximal effect
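qHTS format. ASM enzyme prepared from human placenta hydrolyses the fluorogenic substrate HMU-PC0 (9 uM final) over 60 min at 37 °C after a 10 min compound preincubation.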
KCNH2 3.1 inh: KCNH2 3.1 (human) potassium channel inhibition. U2OS KCNH2 3.1, thallium flux FluxOr; hits give low values. activity change, % (tested at about 1.8 µM). actives 0.95% (n = 340,000). AID 720553;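 active = maximum activity change below -70%; inconclusive = maximum activity change from -70% to -50%; inactive = maximum activity change above -50%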;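 also: thallium influx rate constant from kinetic fluorescence after stimulation buffer; % is scaled to controls: 0 for no effect and ±100 for the full control effect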
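Thallium flux read-out: FluxOr dye with Red40 quencher in HBSS/HEPES, 45 min at RT. Rate constants from kinetic reads were normalized to positive and negative DMSO controls. Cells: U2OS virally expressing the 3.1 isoform.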
hERG WT inh: blocks the wildtype human KCNH2 potassium channel; U2OS, BacMam KCNH2, thallium flux FluxOr; hits give low values; activity change, % at 1.84 µM; actives 0.37% (n = 340,000); AID 720551;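 active = maximum activity change below -70%; inconclusive = maximum activity change between -70% and -50%; inactive = maximum activity change above -50%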; also: % is scaled to controls: 0 for no effect and ±100 for the full control effect
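U2OS cells were transduced with wild-type KCNH2 virus (2.03 x 10^8 / mL) for 4 h at room temperature, then cultured overnight at 37 C. Thallium flux was read with FluxOr dye. Rate constants were normalized to DMSO controls.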
Apoferritin bind: candidate novel general anesthetic via apoferritin binding; P02791; apoferritin/1-aminoanthracene competitive binding, fluorescence; Potency, µM (highest dose often 77.5 µM), for inactives: at the highest dose activity change, negative = displacement, actives largely listed as inhibitors; actives 0.074% (n = 350,000); AID 485281; also: potency is read from the fitted curve at half-maximal effect; % is scaled to controls: 0 for no effect and ±100 for the full control effect; nearly all actives have a fitted effect of over 20% in size
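Read-out: endpoint 1-AMA fluorescence, excitation 380 nm and emission 535 nm, after compounds sit 10 min at room temperature with 10 uM horse-spleen apoferritin in 50% saturated 1-AMA/PBS. Values come from four-parameter Hill fits.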
mIDH1 inhibitor: human IDH1 R132H inhibition | O75874 | IDH1-R132H enzyme, NADPH consumption, diaphorase/resazurin fluorescence | Potency, µM (top dose mostly 76.6 µM), for inactives: at the highest dose activity change, negative = inhibition, usual class: inhibitors | actives 0.093% (n = 390,000) | AID 602179; also: potency is read from the fitted curve at half-maximal effect; % is scaled to controls: 0 for no effect and ±100 for the full control effect; nearly all actives have a fitted effect of over 65% in size
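IDH1-R132H (0.5 ug/mL) preincubated 30 min with compound, then NADPH (0.016 mM) and alpha-KG (2 mM) added; 80 min at RT, pH 7.5. Remaining NADPH coupled via diaphorase/resazurin to fluorescence (540/590 nm); concentration-response curves normalized to no-enzyme control.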
* marks the source's active call; other numbers are inactive results; ? = inconclusive; nt = not tested or not shown; [ ] = remark or other dose. An excerpt weighted towards active compounds, which were near 1.2% of everything screened. Unless noted, calls follow the shape of the dose curve; as a rule, active = well fitted inhibition curve with a large enough effect; inconclusive = small, poorly fitted or top-dose-only effect; inactive = no such curve, though single readings can be large or run the other way.

SMILES	ASM inhibitor	KCNH2 3.1 inh	hERG WT inh	Apoferritin bind	mIDH1 inhibitor
CC1(C)Cc2c(sc(NC(=O)C(=O)NCC3CCCO3)c2C(N)=O)CO1 (centres undefined)	-2%	3	-95*	-11%	-8%
COc1ccc2c(c1)C=C(CN1CCN(Cc3ccccc3C)C(CCO)C1)CO2 (centres undefined)	3%	-28	6	7%	-2%
COc1ccccc1CNC(=O)c1cc2ccc3ccc(C)[nH]c3c2n1	nt	nt	nt	-3%	16%
CCNC(=S)N1CCC(C(=O)c2ccc3c(c2)OCCO3)CC1	1%	6	6	-13%	-5%
Cc1cc(S(=O)(=O)C(CNC(=O)c2ccc(OC(C)C)cc2)c2cccs2)ccc1F (centres undefined)	nt	nt	nt	58%	-4%
O=C(NC1CCCCCC1)c1cccs1	1%	-3	-83*	?	3%
CN(c1ccccc1)c1nc(-n2ccnc2)nc(-n2ccnc2)n1	0%	4	-4	-15%	4%
O=C(CN1C(=O)c2ccc([N+](=O)[O-])cc2C1=O)NC1CCS(=O)(=O)C1 (centres undefined)	1%	-3	3	nt	4%
c1ccc(N2CCN(c3ccc4nncn4n3)CC2)nc1	2%	-184*	19	-1%	-5%
CCOC(=O)C1(CCOc2ccccc2)CCN(Cc2cccs2)CC1	5%	-86*	?	-15%	0%
Cc1cnc(C)c(N2CCN(Cc3cn(C)nc3-c3cccc(Cl)c3)CC2)n1	3%	-115*	22	-11%	12%
CCOc1ccc2nc(NC(=O)CN3CCC(n4nnc5cc(C(F)(F)F)ccc54)CC3)sc2c1	-13%	-79*	-2	-9%	12%
O=C(NCCCl)c1ccc(OCc2ccccc2)cc1Cl	4%	-113*	-3	?	14%
CCC1CCCCN1CCCNC(=O)c1ccc(/C=C2/Sc3ccccc3NC2=O)cc1 (centres undefined)	-3%	-96*	?	-23%	2%
O=C(Nc1cccc(-c2cccc(F)c2)c1)C1CCN(CC2CCOC2)CC1 (centres undefined)	1%	-79*	-44	-8%	5%
Cc1ccc(N(C(=O)CCC(=O)Nc2cc(C)on2)C(C(=O)NC2CCCC2)c2cccs2)cc1 (centres undefined)	-5%	-4	-3	-23%	-17%
O=C(NCCCCNC(=O)C1CCCC1)C1CCCC1	6%	4	-265*	-3%	12%
COc1ccccc1CNC(=O)CN(C)S(=O)(=O)c1cccc2cccnc12	-1%	-125*	-1	-4%	4%
C=C(C)CSc1nncn1/N=C/c1ccc(OC)cc1	0%	8	-7	13µM*	2%
Nc1nonc1-n1nnc(C(=O)N/N=C/c2ccc(OCc3ccccc3)cc2)c1CN1CCCCC1	-22%	-98*	6	-17%	-7%
NC(=O)c1ccccc1NC(=O)NC1CCCCC1	4%	-71*	-3	-1%	-2%
CCCCNC(=O)c1c(-c2ccccc2)c(-c2ccccc2)nn(C)c1=O	nt	nt	nt	-3%	-13%
COc1ccc2occ(C(=O)c3cccs3)c2c1	-4%	-2	-2	25µM*	-1%
COc1cc2cnc(-c3ccccc3)c(-c3cccc(C(F)(F)F)c3)c2cc1OC	?	5	3	nt	7%
O=C(CN1CCN(S(=O)(=O)c2cc(Cl)ccc2Cl)CC1)Nc1cccc(F)c1	nt	nt	nt	-13%	0%
SMILES	ASM inhibitor	KCNH2 3.1 inh	hERG WT inh	Apoferritin bind	mIDH1 inhibitor
COCCn1c(-c2ccc(F)cc2)nc2oc3cc(OC)ccc3c(=O)c2c1=O	3%	-91*	-2	-6%	2%
NC(=O)c1cccn1Cc1cccc(Cl)c1	8%	-3	11	?	14%
CCc1cc2c(=O)n(Cc3ccco3)c(SCC(=O)NC3CCS(=O)(=O)C3)nc2s1 (centres undefined)	-1%	-48	0	-17%	-6%
COc1ccccc1CNC(=O)Cn1c(=O)nc(-c2ccccc2)c2ccccc21	nt	nt	nt	31%	-9%
Cc1ccc(N(C(=O)c2snc(C(N)=O)c2N)C(CC(C)C)C(=O)NC2CCCC2)cc1 (centres undefined)	272%	-2	-4	1%	-5%
CC(C)c1ccc(COc2ccc(C(=O)N3CCOCC3)cc2)cc1	1%	1	-6	?	-2%
O=C(NCCNC(=O)c1ccccc1Br)c1ccccc1Br	-2%	-114*	-6	-3%	1%
CCc1ccccc1OCCOc1ccc(C)cc1OC	1%	-3	-4	3%	5%
CC(C)CCCC(C)C1CCC2C3CC=C4CC(O)CC[C@@]4(C)C3CC[C@@]12C (some centres undefined)	nt	nt	nt	3%	nt
COc1ccc(-c2cc(C)nc3c(-c4ccc(OC)c(OC)c4)c(C)nn23)cc1	nt	nt	nt	-9%	-2%
CC(C)N(CCNCC(O)COc1ccc(C(C)(C)c2ccccc2)cc1)C(C)C (centres undefined)	-4%	?	-96*	?	15%
Cc1cc(OCC(O)CN2CCc3ccccc3C2)ccc1Cl (centres undefined)	-2%	-80*	10	?	0%
Cc1c(C=O)c2ccccc2n1CC(=O)NCc1ccccc1	-1%	35	-2	0%	13%
CC(C)C[C@H]1CN=C(Nc2ccccc2)N1CCCC1CCCC1	2%	11	-92*	-12%	7%
CCC(C)NS(=O)(=O)c1ccc(NC(C)=O)cc1 (centres undefined)	-2%	-9	15	-3%	5%
CCc1cccc(C)c1Nc1c(-c2cccc(O)c2)nc2cnccn12	nt	nt	nt	0%	-7%
O=C(NCCCn1ccnc1)Nc1ccc(Cl)cc1	-1%	-71*	2	-3%	4%
N#Cc1ccc(OCc2nnc(SCC(=O)N3CCCc4ccccc43)n2-c2ccccc2)cc1	-2%	-14	-13	-10%	1%
CCC1NC(=S)NC(C)=C1C(=O)c1ccccc1 (centres undefined)	6%	-116*	2	-13%	0%
Clc1cccc(-c2cc3nc4c(c(NCc5ccco5)n3n2)CCCC4)c1	?	-101*	-21	51%	7%
Cc1ccc(C(=O)N/C(=C\c2cccs2)C(=O)NCCCN2CCOCC2)cc1	9%	-49	-117*	-8%	11%
Cc1ccccc1OCC(=O)Nc1ccc([N+](=O)[O-])cc1	5%	-3	-169*	-9%	5%
COc1ccc(NC(=O)C(c2ccc(OC)cc2)N(C)C(=O)CC2NC(=O)NC2=O)cc1 (centres undefined)	3%	12	-16	-5%	5%
CCCCNC(=O)c1c(O)c2cccc3c2n(c1=O)CCC3	-9%	-4	-1	2%	-1%
COc1ccc(Cl)cc1NC(=O)CSc1nc2ccccc2nc1N1CCCCC1	nt	nt	nt	66%	0%
Cc1cccc(-n2c(N)c(-c3nc4ccccc4n3C)c3nc4ccccc4nc32)c1	31%	-96*	-134*	4%	-1%
